Glioma ERSR ind – inducers of ER stress response in human glioma cells; U87-MG GRP78 promoter luciferase reporter, 16 h; Potency, µM, actives largely listed as activators; hit rate 0.02% among 420,000; AID 602332; note: series mostly up to about 76 µM; nearly all actives have a fitted effect of over 35% in size
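Stably transfected U87-MG human glioma cells carrying a GRP78-based luminescent sensor were seeded at 1000 cells/well, pin-dosed with compounds and incubated 16 h. Luciferase reagent was then added, and end-point luminescence was read after 10 min at room temperature.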
Vif-APOBEC3G blk – blocks the Vif interaction with human APOBEC3G; Q9HC16; HeLa A3G-eYFP + Vif (tagged APOBEC3G with the HIV-1 protein that degrades it), YFP fluorescence, overnight; Potency, µM (highest dose often 46.1 µM), usual class: inhibitors; hit rate 0.076% among 410,000; note: nearly all actives have a fitted effect of over 60% in size
Target sequence (Q9HC16 whole entry, looked up): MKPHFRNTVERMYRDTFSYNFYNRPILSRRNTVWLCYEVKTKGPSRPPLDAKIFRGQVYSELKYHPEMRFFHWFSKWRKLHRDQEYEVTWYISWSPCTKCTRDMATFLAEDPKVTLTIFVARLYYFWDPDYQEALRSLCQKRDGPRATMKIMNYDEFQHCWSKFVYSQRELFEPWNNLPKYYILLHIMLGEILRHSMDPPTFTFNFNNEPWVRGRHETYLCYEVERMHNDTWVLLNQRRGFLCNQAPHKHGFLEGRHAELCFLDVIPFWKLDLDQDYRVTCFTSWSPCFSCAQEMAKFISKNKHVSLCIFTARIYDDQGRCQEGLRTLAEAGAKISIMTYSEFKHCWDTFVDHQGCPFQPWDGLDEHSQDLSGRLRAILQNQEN
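Read-out is eYFP fluorescence (Ex 488/Em 500-530) from Vif-expressing HeLa A3G-eYFP cells; more signal means A3G escaped Vif-mediated degradation. Cells plated overnight, compound pinned in, incubated overnight at 37 deg C.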
TRPML1 inh – inhibitors of human TRPML1 channel; TRPML1-inducible cells, Ca2+ dye fluorescence, FDSS; hits give low values; inhibition of EC80 agonist-evoked calcium signal; hit rate 0.02% among 390,000; AID 624415; activity change, negative = inhibition, % (no concentration beside the values); in the data active = activity change below about -50%; inconclusive = between about -30% and that limit;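 note: stimulus is agonist 54-4 at its EC80 concentration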
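Calcium fluorescence in TRPML1-DL cells induced overnight with Tet: a 110 s read after compound pin addition, then a 110 s antagonist read after challenge with 54-4 at 4 uM final (EC80).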
Vif-A3F inh – Vif-A3F binding inhibition; AID 602313; HeLa A3F-eYFP + Vif (tagged APOBEC3F with the HIV-1 protein that degrades it), YFP fluorescence increase; Potency, µM (series often up to 46.1 µM); hit rate 0.2% among 390,000; note: nearly all actives have a fitted effect of over 65% in size
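Fluorescence increase (Ex 488/Em 500-530) after overnight compound treatment at 37 deg C flags inhibition of Vif-driven A3F-eYFP loss in stable HeLa A3F-eYFP/Vif cells seeded overnight beforehand.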
TRPML1 ag – human mucolipin-1 channel agonism; activation, % (no concentration beside the values); TRPML1-expressing cells, Ca2+ dye fluorescence, FDSS; Q9GZU1; hit rate 0.12% among 410,000; in the data active = activation above about 50%; inconclusive = mostly about 30% to 49%
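In this qHTS format, compounds were pin-transferred onto Ca8-dye-loaded TRPML1-DL cells induced with Tet overnight, and intracellular Ca2+ fluorescence was recorded kinetically for 110 s after a 10 s baseline. A subsequent 4uM final 54-4 (EC80) addition followed by a second 110 s read served as the antagonist phase.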
ALOX12 inh – inhibitors of human 12S-lipoxygenase ALOX12; Potency, µM (series often up to 108 µM), most hits filed as inhibitors; purified 12hLO, xylenol orange hydroperoxide absorbance; hit rate 1.1% among 580,000; P18054
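Hydroperoxide product was detected by ferrous iron/xylenol orange as the 573 to 405 nm absorbance ratio. Arachidonic acid at 40 uM (final) was turned over for 30 min at room temperature by 150 nM human 12hLO, pH 7.0 Hepes buffer, after 15 min compound preincubation.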
Large screens that a line does not name were inactive; ! = not active in a repeat. The list is not random: actives were taken first. Their share in the collection is about 1.3%. Unless noted, calls come from the whole dose curve; as a rule, active = well fitted curve in the direction sought with a large enough effect; inconclusive = small, poorly fitted or top-dose-only effect, or another doubt; inactive = no such curve, though single readings can be large; an effect the other way counts as inactive or inconclusive.

O=C(COC(=O)c1cccs1)c1ccc(OC(=O)c2ccccc2)cc1	none (no result: Glioma ERSR ind, Vif-APOBEC3G blk, TRPML1 inh, Vif-A3F inh, TRPML1 ag)
Cc1ccc(C(=O)NCCn2c(N)c(C#N)c3nc4ccccc4nc32)cc1	Vif-APOBEC3G blk inconclusive, Vif-A3F inh 22.4µM
O=c1c(O)c(-c2cccs2)oc2ccccc12	Vif-APOBEC3G blk inconclusive, Vif-A3F inh 2.8µM, TRPML1 ag 55
COc1cc(NC(=O)N2CCC3(CC2)N=C(c2cccc(Cl)c2)C(=O)N3)cc(OC)c1OC	none (no result: Glioma ERSR ind, Vif-APOBEC3G blk, TRPML1 inh, Vif-A3F inh, TRPML1 ag)
CCOC(=O)c1c(NC(=O)c2ccccc2C(=O)O)sc2c1CCCC2	none
Cc1cc(C(=O)N2CCN(S(=O)(=O)c3ccc(F)cc3)CC2)c(C)n1Cc1ccco1	none (no result: Glioma ERSR ind, Vif-APOBEC3G blk, TRPML1 inh, Vif-A3F inh, TRPML1 ag)
CCOC(=O)Nc1ccc(N2CCn3c(nc4ccccc43)C2)cc1	none (no result: Glioma ERSR ind, Vif-APOBEC3G blk, TRPML1 inh, Vif-A3F inh, TRPML1 ag)
Fc1ccc(/C=N/Nc2ccc(Cl)c(Cl)c2)cc1	ALOX12 inh 2.24µM (no result: Glioma ERSR ind, Vif-APOBEC3G blk, TRPML1 inh, Vif-A3F inh, TRPML1 ag)
N#Cc1c(N)n(Cc2ccccc2)c(=O)c2cc([N+](=O)[O-])ccc12	ALOX12 inh inconclusive
O=S(=O)(O)c1cc(Cl)cc(N=Nc2ccc(O)cc2O)c1O	ALOX12 inh 44.7µM
Cc1cccc(N2C(=O)C=CC2=O)c1	none
COCCCNC1=C(Cl)C(=O)c2ccccc2C1=O	none
CC1(C)CC(=O)C2=C(C1)NC(=O)CC2c1ccccc1C(F)(F)F (stereo not drawn)	none (no result: Glioma ERSR ind, Vif-APOBEC3G blk, TRPML1 inh, Vif-A3F inh, TRPML1 ag)
CC1C(=O)Nc2ccc(-c3csc(NC4CCCC4)n3)cc21 (stereo not drawn)	ALOX12 inh 15.8µM (no result: Glioma ERSR ind, Vif-APOBEC3G blk, TRPML1 inh, Vif-A3F inh, TRPML1 ag)
Cc1ccccc1OCC(=O)N/N=C/c1ccc([N+](=O)[O-])o1	none
Cn1c(-n2cccc2)c(-c2c(-c3cccc4ccccc34)[nH]c3c2c(=O)[nH]c(=O)n3C)c(=O)[nH]c1=O	ALOX12 inh 17.8µM (no result: Glioma ERSR ind, Vif-APOBEC3G blk, TRPML1 inh, Vif-A3F inh, TRPML1 ag)
S=C(NCc1ccco1)Nc1ccc(Cl)cn1	Vif-A3F inh 25.1µM
CC(OC(=O)C1CCN(S(=O)(=O)c2ccc(C(C)(C)C)cc2)CC1)C(=O)N1CCOCC1 (stereo not drawn)	ALOX12 inh 45µM!
COc1ccc(C(=O)COc2ccc3c(c2)OCO3)cc1OC	ALOX12 inh 45µM (no result: Glioma ERSR ind, Vif-APOBEC3G blk, TRPML1 inh, Vif-A3F inh, TRPML1 ag)
COc1ccccc1CNC(=O)c1cccc(N(C)C)c1	ALOX12 inh 1.8µM
COc1cc(C(CC(=O)Nc2ccccc2)N2Cc3ccccc3C2=O)cc(OC)c1OC (stereo not drawn)	none (no result: Glioma ERSR ind, Vif-APOBEC3G blk, TRPML1 inh, Vif-A3F inh, TRPML1 ag)
O=c1[nH]c2ccc(-c3csc(NC4CC4)n3)cc2[nH]1	ALOX12 inh 17.8µM (no result: Glioma ERSR ind, Vif-APOBEC3G blk, TRPML1 inh, Vif-A3F inh, TRPML1 ag)
C/C(=N\NC(=S)Nc1c(C)cccc1C)c1cc2ccccc2o1	Vif-A3F inh inconclusive, ALOX12 inh inconclusive
CC(C)(C)OC(=O)N1CCC(c2cc(=O)n3[nH]cc(C(=O)Nc4ccc(F)c(Cl)c4)c3n2)CC1	none
CCCn1c(=O)n(CC(=O)Nc2ccc(F)cc2)c(=O)c2c1nc(C)n2CCOC	none (no result: Glioma ERSR ind, Vif-APOBEC3G blk, TRPML1 inh, Vif-A3F inh, TRPML1 ag)
CCOCCCNc1nc(-c2ccc3[nH]c(=O)[nH]c3c2)cs1	none (no result: Glioma ERSR ind, Vif-APOBEC3G blk, TRPML1 inh, Vif-A3F inh, TRPML1 ag)
COc1ccc(/C=N/NC(=O)c2[nH]nc3c2CCc2ccccc2-3)cc1OC	Vif-APOBEC3G blk 3.2µM
NS(=O)(=O)c1ccc(NC(=O)CN2C(=O)CCC2=O)cc1	none
Cc1ccc(Cc2c(-c3ccc(Cl)cc3)nc3c(Cl)cc(C(F)(F)F)cn23)cc1	ALOX12 inh 35µM (no result: Vif-A3F inh)
CC(=O)Nc1ccc(S(=O)(=O)NCCc2csc(C)n2)cc1	none
CCOc1ccc(C(C)NC(=S)NC2CCCCC2)cc1OCC (stereo not drawn)	Vif-A3F inh inconclusive, ALOX12 inh inconclusive
Cc1ccc(NNC(=S)Nc2ccc(C(C)C)cc2)c(C)c1	ALOX12 inh 35.5µM
COc1ccccc1Cc1c(-c2ccco2)nc2ccc(Br)cn12	Glioma ERSR ind inconclusive, Vif-APOBEC3G blk inconclusive, ALOX12 inh 18µM (no result: TRPML1 inh, Vif-A3F inh)
COC1CCN(C(=O)c2ccnc(-c3nnc4ccc(Nc5ccccc5)nn34)c2)CC1	none (no result: Glioma ERSR ind, Vif-APOBEC3G blk, TRPML1 inh, Vif-A3F inh, TRPML1 ag)
COc1ccc(NC(=O)CCC(=O)c2cccs2)cc1Cl	none
